According to PubChem BioAssay (Tox21):
Inconclusive results are not listed. A call without a number means that no potency is given here. Values without a mark were called inactive. Calls of active or inactive are those of the source. Unless noted, calls follow the shape of the dose curve; as a rule, active = well fitted curve in the direction sought with a large enough effect in the repeat runs; inconclusive = weak or mixed curves; inactive = no such curve, though single readings can be large; an effect the other way counts as inactive or inconclusive.

Columns and labels:
[1] = qHTS assay to identify small molecule agonists of the NFkB signaling pathway - cell viability counter screen (AID 1159515; calls by dose curve; also: nearly all actives have a fitted effect of over 55% in size; also: potency is read from the fitted curve at half-maximal effect)
Procedure, shortened: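 Counter screen run alongside the NFkB-bla agonist assay: ME-180 reporter cells exposed to compounds for 5 hr, then lysed with CellTiter-Glo in the same wells. Luminescence, read after 30 min, reflects viable cells.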

[2] = qHTS assay to identify small molecule agonists of the endoplasmic reticulum stress response signaling pathway (AID 1159516; active = well fitted activation curve with a large enough effect in the signal ratio in the repeat runs, not every such curve was filed as active; the % refers to the signal ratio)
Procedure, shortened: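 For this screen, HeLa cells stably carrying beta-lactamase under the ER stress response element received test compounds, positive controls or DMSO for 5 hr at 37 C; B/G FRET substrate was then added and dual-wavelength emission recorded.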

[3] = qHTS assay to identify small molecule agonists of the endoplasmic reticulum stress response signaling pathway - cell viability counter screen (AID 1159517; calls by dose curve; also: nearly all actives have a fitted effect of over 50% in size; also: potency is read from the fitted curve at half-maximal effect)
Procedure, shortened: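 Cpd-treated ESRE-bla HeLa (5 hr, 37 C) → LiveBLAzer 2 hr RT → CellTiter-Glo 30 min RT → luminescence.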

[4] = qHTS assay to identify small molecule antagonists of the retinoid-related orphan receptor gamma (ROR-gamma) signaling pathway - cell viability counter screen (AID 1159520); also: nearly all actives have a fitted effect of over 50% in size; also: potency is read from the fitted curve at half-maximal effect
Procedure, shortened: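 Tet-on ROR gamma CHO cells (1,000/well) were plated 4 hr, given compounds in DMSO for 2 hr at 37 C, then induced with 1 uM final doxycycline for 16 hr. Viability was read as ATP by CellTiter-Glo luminescence after 30 min.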

[5] = target: Nuclear receptor ROR-gamma (Homo sapiens) (UniProt P51449); test: qHTS assay to identify small molecule antagonists of the retinoid-related orphan receptor gamma (ROR-gamma) signaling pathway (AID 1159521; also: nearly all actives have a fitted effect of over 50% in size; also: potency is read from the fitted curve at half-maximal effect)
Procedure, shortened: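 Luminescence readout (ONE-Glo, 30 min RT) after 16 h doxycycline induction; loss of signal scored as antagonism. CHO cells with TET-inducible RORγ and RORE-LUC reporter; compounds added 2 h before 1 uM final doxycycline.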

[6] = qHTS assay to identify small molecule agonists of the AP-1 signaling pathway - cell viability counter screen (AID 1159525; calls by dose curve; also: nearly all actives have a fitted effect of over 55% in size)
Procedure, shortened: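 Each titration point was normalised to DMSO and tetra n-octyl ammonium bromide controls. The read was Cell Titer Glo luminescence after 30 min at RT, following 5 h compound exposure of ME-180 AP-1-bla cells at 37 °C.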

[7] = qHTS assay to identify small molecule agonists of the RXR signaling pathway - cell viability counter screen (AID 1159529); also: series mostly up to about 77 µM; nearly all actives have a fitted effect of over 50% in size
Procedure, shortened: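 Luminescence from CellTiter-Glo (30 min, RT) measured viability in the same wells as the beta-lactamase reporter readout. Cells: GeneBLAzer RXR-alpha HEK 293T, 2% charcoal-stripped FBS. Compound exposure 16 hr, 37 C.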

[8] = qHTS assay to identify small molecule antagonists of the retinoid acid receptor (RAR) signaling pathway - cell viability counter screen (AID 1159551); also: nearly all actives have a fitted effect of over 35% in size
Procedure, shortened: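 Measured by luminescent ATP detection, viability reflects C3RL4 cells treated 6 h at 37 C with test chemicals in the presence of 1 uM (final) retinol.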

[9] = qHTS assay to identify small molecule antagonists of the vitamin D receptor (VDR) signaling pathway - cell viability counter screen (AID 743225); also: nearly all actives have a fitted effect of over 50% in size
Procedure, shortened: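 Viability counter screen run in the same wells as the beta-lactamase reporter assay: HEK 293T VDR-UAS-bla cells, 16 h compound exposure at 37C with 3 nM (final) 1-alpha,25-dihydroxyvitamin D3. CellTiter-Glo luminescence, 30 min, room temperature.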

[10] = qHTS assay to identify small molecule agonists of the AP-1 signaling pathway (AID 1159526; calls by dose curve)
[11] = qHTS assay to identify small molecule antagonists of the estrogen related receptor (ERR) signaling pathway from Tox21 library - cell viability counter screen (AID 1224834); also: nearly all actives have a fitted effect of over 30% in size; also: potency is read from the fitted curve at half-maximal effect
Procedure, shortened: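 Seeded ERR cells were rested 6 h at 37 C/5% CO2 before compounds, positive and negative controls or DMSO were added. Incubation continued for 17.5 h, and viability was then quantified by CellTiter-Fluor fluorescence.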

[12] = qHTS assay to identify small molecule agonists of the retinoic acid receptor (RAR) signaling pathway (AID 1159553)
Procedure, shortened: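 6 hr compound exposure (DMSO vehicle) of overnight-plated C3RL4 RARE-luc cells at 37 C; luminescence quantified after 30 min RT with luciferase reagent.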

[13] = qHTS assay to identify small molecule antagonists of the retinoic acid receptor (RAR) signaling pathway (AID 1159552; also: nearly all actives have a fitted effect of over 50% in size; also: potency is read from the fitted curve at half-maximal effect)
Procedure, shortened: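 Luminescence from a RARE luciferase reporter in C3RL4 cells served as read-out. Cells received compounds together with 1 uM final retinol and incubated 6 hr at 37 C before detection reagent was added for 30 min at room temperature.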

[14] = target: Retinoic acid receptor RXR-alpha (Homo sapiens) (UniProt P19793); test: qHTS assay to identify small molecule agonists of the RXR signaling pathway (AID 1159527; calls by dose curve; also: nearly all actives have a fitted effect of over 35% in size)
Sequence of Retinoic acid receptor RXR-alpha (Homo sapiens) (P19793 whole entry, looked up): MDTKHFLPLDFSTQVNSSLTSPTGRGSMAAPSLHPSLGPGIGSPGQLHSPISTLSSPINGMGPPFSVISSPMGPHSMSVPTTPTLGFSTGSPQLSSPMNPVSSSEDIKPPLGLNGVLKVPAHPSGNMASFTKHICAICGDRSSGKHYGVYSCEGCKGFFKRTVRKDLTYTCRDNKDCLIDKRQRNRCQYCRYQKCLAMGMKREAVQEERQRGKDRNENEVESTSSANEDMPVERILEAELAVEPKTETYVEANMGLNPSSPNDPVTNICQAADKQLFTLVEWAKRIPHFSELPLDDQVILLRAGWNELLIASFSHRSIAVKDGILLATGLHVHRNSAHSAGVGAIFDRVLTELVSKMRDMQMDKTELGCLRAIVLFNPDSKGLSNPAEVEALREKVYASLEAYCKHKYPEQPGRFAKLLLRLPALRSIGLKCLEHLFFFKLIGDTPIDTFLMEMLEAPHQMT
Procedure, shortened: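 Agonist mode; 9-cis retinoic acid positive control. HEK 293T UAS-bla reporter cells, 2% charcoal-stripped FBS, 16 hr compound exposure at 37 C/5% CO2. LiveBLAzer B/G FRET substrate 2 hr RT; ex 405, em 460/530 nm.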

SMILES	Potency [1]	Potency [2]	Potency [3]	Potency [4]	Potency [5]	Potency [6]	Potency [7]	Potency [8]	Potency [9]	Potency [10]	Potency [11]	Potency [12]	Potency [13]	Potency [14]
CC[C@]1(O)CC[C@H]2[C@@H]3CCC4=CCCC[C@@H]4[C@H]3CC[C@@]21C	inactive	inactive	inactive	inactive	inactive	inactive	inactive	inactive	–	–	–	–	–	–
CCN(CC)CCN1C(=O)CN=C(c2ccccc2F)c2cc(Cl)ccc21	inactive	inactive	inactive	inactive	inactive	inactive	inactive	inactive	inactive	inactive	inactive	–	–	–
CC(C)C(Br)C(=O)NC(N)=O (stereo not drawn)	inactive	inactive	inactive	inactive	inactive	–	–	–	inactive	inactive	–	–	–	–
COP(=O)(OC)O/C(=C\Cl)c1cc(Cl)c(Cl)cc1Cl	inactive	inactive	inactive	inactive	38.6 µM (active)	inactive	inactive	inactive	–	–	–	inactive	–	–
CCOP(=O)(Sc1ccccc1)Sc1ccccc1	inactive	inactive	inactive	inactive	inactive	inactive	inactive	–	–	–	inactive	inactive	48.6 µM (active)	–
CCC1(CC)C(=O)N=C(O)NC1=O	inactive	inactive	inactive	inactive	inactive	inactive	inactive	inactive	inactive	–	inactive	inactive	inactive	inactive
Cc1ccc(C)c2ccccc12	inactive	inactive	inactive	inactive	inactive	inactive	inactive	inactive	inactive	inactive	–	–	–	–
CCC[CH2][Sn]([CH2]CCC)([O]C(C)=O)[O]C(C)=O	11.1 µM (active)	inactive	1.97 µM (active)	0.0978 µM (active)	0.0692 µM (active)	–	–	inactive	inactive	–	0.138 µM (active)	–	0.138 µM (active)	–
CSSC	inactive	inactive	inactive	inactive	inactive	inactive	inactive	inactive	inactive	–	inactive	inactive	inactive	–
C=Cc1cccc(CCl)c1	inactive	inactive	inactive	inactive	inactive	inactive	inactive	inactive	inactive	inactive	inactive	–	–	–
CC1=C2C[C@H]3[C@@H](CC=C4C[C@@H](O)CC[C@@]43C)[C@@H]2CC[C@]12O[C@@H]1C[C@H](C)CN[C@H]1[C@H]2C	inactive	inactive	inactive	inactive	8.41 µM (active)	inactive	–	inactive	inactive	–	26.6 µM (active)	inactive	inactive	–
ClC1=C(Cl)[C@]2(Cl)[C@@H]3[C@H]4C[C@H]([C@@H]5O[C@H]45)[C@@H]3[C@@]1(Cl)C2(Cl)Cl	inactive	inactive	inactive	inactive	27.3 µM (active)	inactive	–	inactive	inactive	–	inactive	–	inactive	–
CNC(=O)O/N=C(\C)C(C)S(C)(=O)=O (stereo not drawn)	inactive	inactive	inactive	inactive	inactive	inactive	inactive	–	–	–	inactive	–	–	–
CCNS(=O)(=O)C(F)(F)C(F)(F)C(F)(F)C(F)(F)C(F)(F)C(F)(F)C(F)(F)C(F)(F)F	inactive	inactive	inactive	inactive	inactive	inactive	inactive	inactive	–	–	–	–	inactive	–
CC#C[C@]1(O)CC[C@H]2[C@@H]3C[C@H](C)C4=CC(=O)CC[C@]4(C)[C@H]3CC[C@@]21C	inactive	inactive	inactive	inactive	26.6 µM (active)	inactive	inactive	–	inactive	–	–	inactive	13.3 µM (active)	–
CC(C)Br	inactive	inactive	inactive	inactive	inactive	inactive	–	–	inactive	–	inactive	inactive	inactive	–
Nc1ccc(Cl)cc1C(=O)c1ccccc1F	inactive	inactive	inactive	inactive	inactive	inactive	inactive	inactive	inactive	–	–	inactive	–	–
O=[N+]([O-])c1ccc(Cl)c(Cl)c1Cl	inactive	inactive	inactive	inactive	inactive	inactive	inactive	inactive	inactive	–	inactive	–	inactive	inactive
COc1cnc(OC)n2nc(NS(=O)(=O)c3c(OCC(F)F)cccc3C(F)(F)F)nc12	inactive	inactive	inactive	inactive	inactive	inactive	inactive	inactive	inactive	inactive	inactive	–	–	–
O=[N+]([O-])c1ccccc1-c1ccccc1	inactive	inactive	inactive	inactive	inactive	inactive	inactive	inactive	inactive	–	inactive	inactive	inactive	inactive
O=C(N[C@@H]1N=C(c2ccccc2F)c2cccc3c2N(CC3)C1=O)c1cc2ccccc2[nH]1	inactive	inactive	inactive	inactive	inactive	inactive	inactive	inactive	inactive	–	–	inactive	inactive	inactive
Clc1cc(Cl)c(-c2cc(Cl)c(Cl)cc2Cl)cc1Cl	inactive	inactive	inactive	inactive	inactive	inactive	–	–	inactive	–	inactive	inactive	inactive	–
O=[N+]([O-])c1cccc2cccc([N+](=O)[O-])c12	inactive	inactive	inactive	inactive	inactive	–	inactive	inactive	inactive	inactive	–	inactive	54.7 µM (active)	inactive
